Assay [1] in a line: qHTS RealTime-Glo MT Cell Viability Assay in HEK293 cells - 0 hour (AID 1224880). Also: top concentration of the series differs between compounds; nearly all actives have a fitted effect of over 45% in size. In outline:
(§1)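 Viable HEK293 cells reduce a cell-permeant prosubstrate; the product diffuses out and is consumed by NanoLuc in the medium to give light. Compounds went in after a 5 h incubation and plates were read over the treatment course.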

Assay [2] is described as follows: A CellTox Green Cytotoxicity Assay to monitor cytotoxicity in HEK293 cells - 32 hour (AID 1224881). Also: nearly all actives have a fitted effect of over 40% in size. The method in brief:
(§2)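 Fluorescence intensity, read at 0, 8, 16, 24, 32 and 40 h of compound treatment, reflected dye binding to DNA of dead HEK293 cells; compounds (23 nL, DMSO) were added 5 h after plating cells with reagent.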

Assay [3] in a line: A CellTox Green Cytotoxicity Assay to monitor cytotoxicity in HepG2 cells - 0 hour (AID 1224882). Also: nearly all actives have a fitted effect of over 35% in size. The method in brief:
(§3)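 Using 1536-well format, dye-containing HepG2 suspension was seeded, allowed 5 h at 37 C/5% CO2, dosed by pintool with compounds, positive and negative controls, and imaged for fluorescence across 40 h.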

The nature of assay [4]: A CellTox Green Cytotoxicity Assay to monitor cytotoxicity in HepG2 cells - 32 hour (AID 1224883). Also: nearly all actives have a fitted effect of over 50% in size. The method in brief: as §3
Assay [5] can be described thus: A CellTox Green Cytotoxicity Assay to monitor cytotoxicity in HEK293 cells - 8 hour (AID 1224884). Also: nearly all actives have a fitted effect of over 35% in size. The method in brief: as §2
Assay [6] is described as follows: qHTS RealTime-Glo MT Cell Viability Assay in HepG2 cells - 16 hour (AID 1224885). Also: nearly all actives have a fitted effect of over 50% in size. In outline:
(§4)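 Cells + NanoLuc/prosubstrate dispensed (600 cells/well) → 5 h at 37 C/5% CO2 → compounds in DMSO transferred → 40 h incubation at 37 C, luminescence read at 0, 8, 16, 24, 32, 40 h.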
On the technique in general: In qHTS, concentration-response curves come from the screen itself.

Assay [7] can be described thus: qHTS RealTime-Glo MT Cell Viability Assay in HEK293 cells - 8 hour (AID 1224887). Also: top concentration of the series differs between compounds; nearly all actives have a fitted effect of over 50% in size. In outline:
as §1

Assay [8] in a line: qHTS RealTime-Glo MT Cell Viability Assay in HepG2 cells - 0 hour (AID 1224889). Also: nearly all actives have a fitted effect of over 50% in size. Also: potency is read from the fitted curve at half-maximal effect. In outline: as §4
A short description of assay [9]: qHTS RealTime-Glo MT Cell Viability Assay in HEK293 cells - 24 hour (AID 1224886). In outline: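 Tox21 10K qHTS, HEK293, 600 cells/well, RealTime-Glo reagent co-dispensed with cells; 5 h preincubation, compound by pintool, 37 C, luminescence at 0–40 h.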
The nature of assay [10]: A CellTox Green Cytotoxicity Assay to monitor cytotoxicity in HEK293 cells - 16 hour (AID 1224888). Also: nearly all actives have a fitted effect of over 35% in size. The method in brief:
as §2

Results filed as inconclusive are left out. More than one record can exist for a structure, and the calls need not agree. Activity calls are given as the source filed them. Calls follow the shape of the dose curve; as a rule, active = well fitted curve in the direction sought with a large enough effect in the repeat runs; inconclusive = weak or mixed curves; inactive = no such curve, though single readings can be large; an effect the other way counts as inactive or inconclusive.

On to `O=[N+]([O-])c1ccc2nc[nH]c2c1`, for which the result in assay [1], in assay [3] and in [5] was inactive. Also, the Potency result in [2], in assay [4], in assay [6], in assay [7] and in assay [8] was “inactive” throughout.

Take `Clc1ccccn1`: the compound was classed as inactive in assay [1], in assay [3] and in assay [5]. In addition, the Potency entry in [4], in assay [6], in [9], in assay [7], in assay [10] and in [8] was “inactive” in each case.

As for `CCCCCCCC=O`, the result in [1], in assay [3] and in assay [5] was inactive. The Potency entry in assay [2], in assay [4], in assay [6], in assay [7], in [10] and in assay [8] was “inactive” throughout.

As for `CC(C)CC(=O)CC(C)CC(C)C` (stereo not drawn), the compound was called inactive in assay [1], in [3] and in assay [5]. The Potency entry in assay [2], in assay [4], in assay [6], in assay [7], in assay [10] and in assay [8] was “inactive” in each case.

With `N#Cc1ccccc1`, the outcome in [1], in assay [3] and in [5] was inactive. Besides, the Potency result in assay [2], in [4], in assay [6], in [7], in assay [10] and in assay [8] was “inactive” in each case.

For the compound `CCNc1ccccc1`, the call in assay [1], in assay [3] and in [5] was inactive. Besides, the Potency entry in assay [2], in assay [4], in assay [6], in assay [7] and in assay [8] was “inactive” each time.

Consider `Cc1ccc(C(C)C)c(O)c1`, for which the compound was classed as inactive in assay [1], in assay [3] and in [5]. The Potency result in assay [2], in assay [4], in assay [6], in assay [7], in [10] and in [8] was “inactive” throughout.

For `CC1(C)NC(=O)NC1=O`, the result in assay [1], in assay [3] and in [5] was inactive. Moreover, the Potency result in assay [2], in [4], in assay [6], in assay [7], in assay [10] and in assay [8] was “inactive” each time.

Regarding `CC(=O)OCc1ccco1`, the call in assay [1], in assay [3] and in assay [5] was inactive. In addition, the Potency result in assay [2], in assay [4], in assay [6], in assay [7] and in assay [8] was “inactive” each time.

As to `CCCCCCCO`, the compound was called inactive in assay [1], in assay [3] and in assay [5]. Further, the Potency entry in assay [4], in [6], in [9], in assay [7], in assay [10] and in assay [8] was “inactive” in each case.

As for `COc1cc(OC)c(C(=O)CCCN2CCCC2)c(OC)c1`, the compound was called inactive in [1], in [3] and in [5]. Besides, the Potency result in [2], in [4], in assay [6], in assay [9], in assay [7] and in assay [8] was “inactive” throughout.

For `C=Cc1ccc(C)cc1`, the compound was classed as inactive in assay [1], in assay [3] and in [5]. Further, the Potency entry in assay [2], in [4], in assay [6], in assay [7] and in [8] was “inactive” in each case.

Consider `O=C(O)c1ccc(C(=O)O)c(C(=O)O)c1`, for which the call in assay [1], in assay [3] and in assay [5] was inactive. Further, the Potency result in [2], in assay [4], in [6], in assay [7], in assay [10] and in assay [8] was “inactive” in each case.

Turning to `Cc1ccc([N+](=O)[O-])cc1S(=O)(=O)O`, the outcome in [1], in assay [3] and in assay [5] was inactive. Further, the Potency result in assay [2], in assay [4], in [6], in [9], in assay [7] and in [8] was “inactive” throughout.

On to `COC(=O)CCCC(=O)OC`, for which the compound was called inactive in assay [1], in assay [3] and in [5]. Also, the Potency result in assay [2], in [4], in assay [6], in assay [7], in assay [10] and in assay [8] was “inactive” in each case.

For the compound `CC(C)=CCl`, the outcome in assay [1], in assay [3] and in [5] was inactive. Besides, the Potency entry in assay [2], in assay [4], in assay [6], in assay [7] and in assay [8] was “inactive” throughout.

In the case of `Nc1ccc(Cl)c(N)c1`, the call in [1], in [3] and in assay [5] was inactive. In addition, the Potency result in [2], in assay [4], in assay [6], in assay [7], in assay [10] and in [8] was “inactive” in each case.

As to `CCCCCCCCCCN`, the compound was called inactive in assay [1], in assay [3] and in [5]. Moreover, the Potency entry in assay [2], in assay [4], in assay [6], in [7] and in [8] was “inactive” each time.

In the case of `NCCNCCN`, the call in assay [1], in [3] and in assay [5] was inactive. Also, the Potency result in assay [2], in assay [4], in assay [6], in assay [9], in [7] and in assay [8] was “inactive” throughout.

For `CCCCOC(=O)c1ccc(N)cc1`, the compound was called inactive in [1], in assay [3] and in assay [5]. The Potency entry in [2], in assay [4], in [6] and in [7] was “inactive” throughout. Moreover, the Potency in [8] was 24.2 µM (active) and inactive.

In the case of `CN(C)CCOC(=O)COc1ccc(Cl)cc1`, the compound was called inactive in [1], in [3] and in assay [5]. Also, the Potency entry in assay [4], in [6], in assay [9], in [7], in assay [10] and in assay [8] was “inactive” each time.

For the compound `CC(C)CC(C)O` (stereo not drawn), the result in assay [1], in [3] and in [5] was inactive. Further, the Potency entry in [2], in [4], in [6], in assay [7] and in assay [8] was “inactive” each time.

As for `C=CCc1ccc(OC)c(OC)c1`, the call in assay [1], in [3] and in assay [5] was inactive. The Potency entry in [4], in assay [6], in assay [7], in assay [10] and in assay [8] was “inactive” each time.

As to `C[C@]12CCC(=O)C=C1CC[C@@H]1[C@@H]2[C@@H](O)C[C@@]2(C)[C@H]1CC[C@]2(O)C(=O)CO`, the Potency entry in assay [2], in assay [4] and in assay [10] was “inactive” in each case. The compound was called inactive in assay [3] and in assay [5].

Consider `CNC(=S)N(C)C`, for which the compound was classed as inactive in assay [1], in assay [3] and in assay [5]. Also, the Potency entry in assay [4], in assay [6], in assay [7], in assay [10] and in assay [8] was “inactive” throughout.

Take `Cc1ccc2ncccc2c1`: the result in [1], in [3] and in assay [5] was inactive. Also, the Potency entry in assay [4], in assay [6], in [9], in [7], in assay [10] and in [8] was “inactive” throughout.

Consider `CCO[Si](CCCN)(OCC)OCC`, for which the call in assay [1], in [3] and in assay [5] was inactive. The Potency result in [4], in [6], in assay [9], in assay [7], in [10] and in assay [8] was “inactive” throughout.

`O=S(=O)(O)c1ccc(N=Nc2c(O)ccc3cc(S(=O)(=O)O)ccc23)cc1`: the result in [1], in [3] and in assay [5] was inactive. In addition, the Potency entry in [4], in assay [6], in [9] and in assay [8] was “inactive” in each case.

With `CC1(C)CC(N)CC(C)(CN)C1` (stereo not drawn), the result in [1], in assay [3] and in assay [5] was inactive. For the same compound, the Potency result in assay [4], in assay [6], in assay [9], in assay [7] and in assay [8] was “inactive” in each case.

On to `CN(C)c1ccc(O)c2c1C[C@H]1C[C@H]3[C@H](N(C)C)C(=O)C(C(N)=O)=C(O)[C@@]3(O)C(=O)C1=C2O`, for which the result in assay [1], in assay [3] and in [5] was inactive. Also, the Potency entry in assay [4], in [6], in [9], in [7], in assay [10] and in assay [8] was “inactive” each time.

These data come from PubChem BioAssay (Tox21).
